Experimental data from PubChem BioAssay.
Values without a mark were called inactive. Some of the results follow. The source made the active and inactive calls. Unless noted, no stated cut-off is given here; in the data, active means inhibition above about 44%; inactive means the rest.

Columns and labels:
[1] = target: Nuclear receptor coactivator 1 (Homo sapiens) (UniProt Q15788); assay: SRC1 coactivator transcriptional activity inhibitors, confirmation, cell-based, luminescence, quadruplicate (AID 588820;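 active means mean inhibition above 46.68%, the untreated control wells mean plus 3 SD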;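 further: 0% = DMSO wells and 100% = gossypol 36 µM treated wells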); settings: HEK293 GAL4-SRC1 luciferase reporter, at 3.6 µM, active compounds read high
Sequence of Nuclear receptor coactivator 1 (Homo sapiens) (Q15788 whole entry, looked up, the tested form may be a part): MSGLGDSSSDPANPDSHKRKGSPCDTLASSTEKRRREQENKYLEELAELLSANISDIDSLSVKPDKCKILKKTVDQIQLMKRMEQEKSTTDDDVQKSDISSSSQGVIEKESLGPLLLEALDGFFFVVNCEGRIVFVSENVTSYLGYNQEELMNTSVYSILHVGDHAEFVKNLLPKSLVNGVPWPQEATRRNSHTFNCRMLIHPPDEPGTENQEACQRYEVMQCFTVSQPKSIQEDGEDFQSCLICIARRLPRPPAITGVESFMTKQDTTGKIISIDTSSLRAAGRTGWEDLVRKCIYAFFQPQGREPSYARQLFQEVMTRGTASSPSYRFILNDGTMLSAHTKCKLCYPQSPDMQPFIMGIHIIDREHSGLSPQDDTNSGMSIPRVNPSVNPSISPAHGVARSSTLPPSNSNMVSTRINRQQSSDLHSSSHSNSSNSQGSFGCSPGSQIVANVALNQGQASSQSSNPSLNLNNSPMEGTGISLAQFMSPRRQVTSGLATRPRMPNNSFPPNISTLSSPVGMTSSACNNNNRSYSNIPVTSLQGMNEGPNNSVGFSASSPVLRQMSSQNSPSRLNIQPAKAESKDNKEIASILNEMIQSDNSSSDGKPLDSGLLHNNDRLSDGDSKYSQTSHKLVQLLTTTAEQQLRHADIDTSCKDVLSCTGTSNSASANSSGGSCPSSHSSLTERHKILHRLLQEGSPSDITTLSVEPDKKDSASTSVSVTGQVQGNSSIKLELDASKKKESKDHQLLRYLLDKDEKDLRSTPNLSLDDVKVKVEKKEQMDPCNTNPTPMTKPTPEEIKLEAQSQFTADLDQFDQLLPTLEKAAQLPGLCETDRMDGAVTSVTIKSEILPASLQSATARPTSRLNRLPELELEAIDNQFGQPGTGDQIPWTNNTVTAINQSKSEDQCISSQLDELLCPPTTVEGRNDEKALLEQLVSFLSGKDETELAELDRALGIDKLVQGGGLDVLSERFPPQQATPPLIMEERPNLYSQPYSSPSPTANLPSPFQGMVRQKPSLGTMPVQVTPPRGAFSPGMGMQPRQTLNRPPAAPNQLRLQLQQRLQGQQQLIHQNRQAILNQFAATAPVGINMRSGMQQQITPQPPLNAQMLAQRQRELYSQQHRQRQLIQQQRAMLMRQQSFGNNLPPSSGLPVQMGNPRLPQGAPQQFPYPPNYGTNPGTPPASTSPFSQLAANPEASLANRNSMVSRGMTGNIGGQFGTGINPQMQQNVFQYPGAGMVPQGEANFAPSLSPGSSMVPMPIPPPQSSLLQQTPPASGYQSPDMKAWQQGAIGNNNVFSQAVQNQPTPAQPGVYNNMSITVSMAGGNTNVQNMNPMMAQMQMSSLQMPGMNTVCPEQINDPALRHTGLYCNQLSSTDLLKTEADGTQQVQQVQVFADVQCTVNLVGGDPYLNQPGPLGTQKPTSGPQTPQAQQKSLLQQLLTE

[2] = VP16 transactivation inhibitors, counter-screen for SRC1 inhibitor project, cell-based, luminescence, high throughput (AID 588824; in the data active means inhibition above about 25%); settings: cell-based VP16 transactivation luciferase luminescence; at 3.6 µM; active compounds read high
[3] = StAR promoter reporter inhibitors, counter-screen for LRH-1 inverse agonist project, cell-based, luminescence, high throughput (AID 651611; in the data active means inhibition above about 28%); settings: StAR promoter luciferase reporter counterscreen, at 3.6 µM, active compounds read high
[4] = target: Nuclear receptor subfamily 5 group A member 2 (Homo sapiens) (UniProt O00482); assay: LRH-1 (NR5A2) inverse agonists, retest, confirmation, cell-based, luminescence (AID 651613; in the data active means inhibition above about 42%;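 further: HEK293T cells co-transfected with LRH-1 and StAR promoter luciferase reporter; 0% = vehicle wells and 100% = parental cells lacking receptor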); settings: cell-based LRH-1 luciferase reporter, inverse agonism; at 3.6 µM; active compounds read high
Sequence of Nuclear receptor subfamily 5 group A member 2 (Homo sapiens) (O00482 whole entry, looked up): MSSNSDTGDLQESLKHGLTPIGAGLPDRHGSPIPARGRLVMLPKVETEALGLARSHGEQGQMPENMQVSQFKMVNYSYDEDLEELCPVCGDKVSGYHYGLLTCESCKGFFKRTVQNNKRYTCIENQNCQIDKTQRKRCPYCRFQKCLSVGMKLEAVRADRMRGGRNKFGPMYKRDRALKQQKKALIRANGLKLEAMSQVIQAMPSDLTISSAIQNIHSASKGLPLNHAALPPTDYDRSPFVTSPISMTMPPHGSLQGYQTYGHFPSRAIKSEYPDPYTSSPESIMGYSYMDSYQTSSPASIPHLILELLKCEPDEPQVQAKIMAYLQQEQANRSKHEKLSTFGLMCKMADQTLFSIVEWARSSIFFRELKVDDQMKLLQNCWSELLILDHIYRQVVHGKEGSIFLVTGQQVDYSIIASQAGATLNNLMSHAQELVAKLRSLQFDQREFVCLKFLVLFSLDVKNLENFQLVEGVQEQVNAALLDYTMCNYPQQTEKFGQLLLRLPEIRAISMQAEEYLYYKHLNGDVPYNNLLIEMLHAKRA

[5] = target: Steroidogenic factor 1 (Homo sapiens) (UniProt Q13285); assay: SF1 (NR5A1) inverse agonists, counter-screen for LRH-1 inverse agonist project, cell-based, luminescence, high throughput (AID 651614); settings: cell-based SF1 luciferase reporter, at 3.6 µM, active compounds read high;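 further: cells cotransfected with StAR promoter reporter and SF1 expression vector; 0% = vehicle on cells with receptor and 100% = vehicle on cells lacking receptor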
Sequence of Steroidogenic factor 1 (Homo sapiens) (Q13285 whole entry, looked up, the tested form may be a part): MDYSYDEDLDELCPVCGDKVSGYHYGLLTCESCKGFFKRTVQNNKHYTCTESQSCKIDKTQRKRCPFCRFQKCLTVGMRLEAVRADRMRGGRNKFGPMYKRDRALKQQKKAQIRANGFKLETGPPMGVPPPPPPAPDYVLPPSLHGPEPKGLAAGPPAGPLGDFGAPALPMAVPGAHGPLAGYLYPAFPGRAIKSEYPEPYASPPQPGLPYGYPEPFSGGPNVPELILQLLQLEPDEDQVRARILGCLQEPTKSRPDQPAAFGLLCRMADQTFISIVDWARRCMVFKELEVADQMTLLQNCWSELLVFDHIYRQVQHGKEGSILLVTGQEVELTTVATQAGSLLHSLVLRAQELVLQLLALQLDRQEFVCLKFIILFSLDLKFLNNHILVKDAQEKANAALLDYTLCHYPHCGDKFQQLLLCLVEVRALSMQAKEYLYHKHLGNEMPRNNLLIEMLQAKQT

[6] = VP16 transactivation reporter inhibitors, counter-screen for LRH-1 inverse agonist project, cell-based, luminescence, high throughput (AID 651615; in the data active means inhibition above about 33%); settings: Gal4-VP16 luciferase reporter cells, at 3.6 µM, active compounds read high
[7] = target: Photoreceptor-specific nuclear receptor (Homo sapiens) (UniProt Q9Y5X4); assay: NR2E3 agonist confirmation in cells, cell-based, luminescence, CHO-S two-hybrid (AID 624378;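 active means average inhibition above a cutoff equal to the mean inhibition of all tested compounds plus one SD, cut at about 70% in these data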;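 further: 0% = DMSO in NR2E3 cells and 100% = DMSO in cells lacking NR2E3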); settings: CHO-S mammalian two-hybrid NR2E3-NCOR, luciferase luminescence; at 3.98 µM; active compounds read high
Sequence of Photoreceptor-specific nuclear receptor (Homo sapiens) (Q9Y5X4 whole entry, looked up, the tested form may be a part): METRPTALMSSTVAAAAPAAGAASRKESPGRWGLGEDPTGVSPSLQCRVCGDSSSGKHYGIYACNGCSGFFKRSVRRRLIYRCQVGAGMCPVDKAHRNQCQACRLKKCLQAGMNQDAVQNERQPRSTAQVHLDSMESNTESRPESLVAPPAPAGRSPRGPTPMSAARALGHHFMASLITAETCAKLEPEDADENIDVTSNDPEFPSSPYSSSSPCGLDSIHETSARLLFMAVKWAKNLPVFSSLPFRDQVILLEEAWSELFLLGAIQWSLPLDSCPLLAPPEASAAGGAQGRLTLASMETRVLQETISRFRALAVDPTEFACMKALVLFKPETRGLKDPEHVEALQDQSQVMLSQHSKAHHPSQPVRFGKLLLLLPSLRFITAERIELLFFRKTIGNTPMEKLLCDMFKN

[8] = GAL4-VP16 reporter modulators, confirmation, counter-screen for NR2E3 agonist project, cell-based, luminescence, CHO-S, high throughput (AID 624379;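 active means mean inhibition above a cutoff equal to the average over all tested compounds plus one standard deviation, cut at about 70% in these data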;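 further: luciferase from a UAS reporter driven by GAL4-VP16 transactivation; 0% = DMSO with VP16-transfected cells and 100% = DMSO with cells lacking VP16; higher means less reporter light so more repression of VP16 activity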); settings: CHO-S GAL4-VP16 luciferase reporter, at 3.98 µM, active compounds read high
[9] = target: Receptor-interacting serine/threonine-protein kinase 2 (Homo sapiens) (UniProt O43353); assay: NOD2-RIPK2 binding disruptors, retest, confirmation, fluorescence, CHO cells, BLA complementation, triplicate (AID 624370;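 active means mean inhibition across replicates above a set limit taken from the earlier primary screen, cut at about 21% in these data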;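 further: 0% = DMSO-only wells and the high end = clavulanate BLA-blocked wells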); settings: CCF4 FRET, at 4.98 µM, active compounds read high
Sequence of Receptor-interacting serine/threonine-protein kinase 2 (Homo sapiens) (O43353 whole entry, looked up): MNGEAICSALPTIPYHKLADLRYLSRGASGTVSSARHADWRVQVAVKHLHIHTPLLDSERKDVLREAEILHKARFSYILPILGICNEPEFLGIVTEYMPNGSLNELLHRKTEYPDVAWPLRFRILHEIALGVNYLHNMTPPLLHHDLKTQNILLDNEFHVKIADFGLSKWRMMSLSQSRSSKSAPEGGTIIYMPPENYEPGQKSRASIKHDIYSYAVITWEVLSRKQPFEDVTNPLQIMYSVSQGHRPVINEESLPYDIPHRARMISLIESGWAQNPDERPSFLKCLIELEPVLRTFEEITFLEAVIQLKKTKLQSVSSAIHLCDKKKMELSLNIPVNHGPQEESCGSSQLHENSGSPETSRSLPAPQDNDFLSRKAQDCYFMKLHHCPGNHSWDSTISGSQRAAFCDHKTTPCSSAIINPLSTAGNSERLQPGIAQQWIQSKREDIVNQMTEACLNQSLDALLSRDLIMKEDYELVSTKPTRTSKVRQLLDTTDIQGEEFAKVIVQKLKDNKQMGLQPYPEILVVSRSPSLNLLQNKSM

[10] = beta-lactamase reporter inhibitors in CHO cells, confirmation, artefact control for NOD2-RIPK2 interaction inhibitor project, cell-based, CHO-K1 CMV-bla, CCF4 FRET, fluorescence (AID 624371;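 active means mean inhibition above the low-control mean inhibition plus three low-control SD, cut at about 11% in these data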;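 further: 0% = DMSO only wells and 100% = clavulanate high control wells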); settings: CCF4 FRET ratio, counterscreen, at 4.98 µM, active compounds read high

## O=Cc1cn(Cc2cccc([N+](=O)[O-])c2)c2ccccc12
[1]
  inhibition: 39.9%
[2]
  inhibition: 30.7% (active)
[3]
  inhibition: 65.6% (active)
[4]
  inhibition: 74.4% (active)
[5]
  inhibition: 80.3% (active)
[6]
  inhibition: 14.4%

## O=[N+]([O-])c1cc(F)c(N2CCCCCC2)cc1N1CCNCC1
[3]
  inhibition: 14.3%
[4]
  inhibition: 54.1% (active)
[5]
  inhibition: 54.7% (active)
[6]
  inhibition: 9.46%

## CC12CCC(O)CC1CCC1C2CCC2(C)C(C3=CC(=O)OC3)C(O)CC12O (stereo unspecified)
[3]
  inhibition: 92.6% (active)
[4]
  inhibition: 94.1% (active)
[5]
  inhibition: 74.8% (active)
[6]
  inhibition: 41% (active)

## CCCCCCN=C(CC)c1c(O)n(CCCC)c(=O)[nH]c1=O
[7]
  inhibition: 84.2% (active)
[8]
  inhibition: 56.9%

## CCOC(=O)[C@]12Cc3cc(C)ccc3[C@H]1N(C1CCCCC1)C(=O)c1ccccc12
[3]
  inhibition: 71.1% (active)
[4]
  inhibition: 102% (active)
[5]
  inhibition: 71.5% (active)
[6]
  inhibition: 88.4% (active)

## COc1cccc2c1C(=O)c1c(O)c3c(c(O)c1C2=O)CC(O)(C(C)=NO)CC3OC1CC(N)C(O)C(C)O1 (stereo unspecified)
[1]
  inhibition: -12.8%
[2]
  inhibition: 42.6% (active)
[4]
  inhibition: 79.4% (active)
[5]
  inhibition: 62.3% (active)

## CCOC(=O)[C@]12Cc3ccccc3[C@H]1N(C1CCCCC1)C(=O)c1cc(OC)ccc12
[9]
  inhibition: 61.3% (active)
[10]
  inhibition: 0.28%
[3]
  inhibition: 55.3% (active)
[4]
  inhibition: 98% (active)
[5]
  inhibition: 58.9% (active)
[6]
  inhibition: 85.2% (active)

## CCOC(=O)[C@]12Cc3cc(Cl)ccc3[C@H]1N(C1CCCCC1)C(=O)c1cc(OC)ccc12
[3]
  inhibition: 87.5% (active)
[4]
  inhibition: 105% (active)
[5]
  inhibition: 93.1% (active)
[6]
  inhibition: 87.7% (active)

## CCCCn1nnnc1C(CCc1ccccc1)N1CCC(n2c(=O)[nH]c3ccccc32)CC1 (stereo unspecified)
[1]
  inhibition: -23.9%
[2]
  inhibition: 7.75%

## OC1(c2ccc(F)cc2)CC2CCC(C1)N2Cc1nnnn1C1CCCC1 (stereo unspecified)
[3]
  inhibition: -7.67%
[4]
  inhibition: 46.8% (active)
[5]
  inhibition: 50.3% (active)
[6]
  inhibition: -0.39%

## N#CCCn1cc(C(=O)Nc2ccccc2Br)c(-c2ccc([N+](=O)[O-])cc2)n1
[3]
  inhibition: 18.4%
[4]
  inhibition: 61.5% (active)
[5]
  inhibition: 51.6% (active)
[6]
  inhibition: 1.09%

## CC1CCN(C(=O)CCl)CC1
[3]
  inhibition: 21.1%
[4]
  inhibition: 58.2% (active)
[5]
  inhibition: 57% (active)
[6]
  inhibition: -7.83%

## CCOC(=O)[C@]12Cc3cc(C)ccc3[C@H]1N(C1CCCCC1)C(=O)c1cc(OC)ccc12
[3]
  inhibition: 63.5% (active)
[4]
  inhibition: 97.4% (active)
[5]
  inhibition: 78.2% (active)
[6]
  inhibition: 87.9% (active)

## CCN1CCN(c2cc(N3CCCC3)c([N+](=O)[O-])cc2F)CC1
[3]
  inhibition: 1.38%
[4]
  inhibition: 51.2% (active)
[5]
  inhibition: 46.4% (active)
[6]
  inhibition: 15.6%

## COc1ccc(NS(=O)(=O)c2ccc(OCC(=O)N3CCN(C)CC3)cc2)cc1Cl
[3]
  inhibition: 2.1%
[4]
  inhibition: 48.2% (active)
[5]
  inhibition: 34.7%
[6]
  inhibition: 3.62%

## N#Cc1ccc(Cn2cc(C=O)c3ccccc32)cc1
[3]
  inhibition: 4.87%
[4]
  inhibition: 39.1%
[5]
  inhibition: 42.4%
[6]
  inhibition: 1.97%

## CCOC(=O)[C@]12Cc3cc(Cl)ccc3[C@H]1N(C1CCCCC1)C(=O)c1ccccc12
[3]
  inhibition: 80.2% (active)
[4]
  inhibition: 107% (active)
[5]
  inhibition: 89.1% (active)
[6]
  inhibition: 92.8% (active)

## CC1=C(O)C(=O)C=C2C1=CC=C1C2(C)CCC2(C)C3CC(C)(C(=O)O)CCC3(C)CCC12C (stereo unspecified)
[3]
  inhibition: 91.6% (active)
[4]
  inhibition: 106% (active)
[5]
  inhibition: 96.7% (active)
[6]
  inhibition: 89.5% (active)

## CC(=O)OC(C)(C)/C=C/C(=O)C(C)(O)C1C(O)CC2(C)C3CC=C4C(CC(O)C(=O)C4(C)C)C3(C)C(=O)CC12C (stereo unspecified)
[3]
  inhibition: 66% (active)
[4]
  inhibition: 56.8% (active)
[5]
  inhibition: 59.2% (active)
[6]
  inhibition: 59.7% (active)

## CC(=O)O[C@H]1C(=O)[C@@]2(C)C([C@H](OC(=O)c3ccccc3)[C@]3(O)C[C@H](OC(=O)[C@H](O)[C@@H](NC(=O)Cc4ccccc4)c4ccccc4)C(C)=C1C3(C)C)[C@]1(OC(C)=O)CO[C@@H]1C[C@@H]2O (stereo partly specified)
[3]
  inhibition: 50.1% (active)
[4]
  inhibition: 45.2% (active)
[5]
  inhibition: 54.9% (active)
[6]
  inhibition: 36.1% (active)

## CC[n+]1c(/C=C/C=C/c2ccc(N(C)C)cc2)sc2ccccc21
[3]
  inhibition: 54% (active)
[4]
  inhibition: 104% (active)
[5]
  inhibition: 86.4% (active)
[6]
  inhibition: 86.5% (active)

## COc1cc2c(cc1OC)[C@@H]1C(=O)c3ccc4c(c3O[C@@H]1CO2)C[C@H](C(C)C)O4
[3]
  inhibition: 34.2% (active)
[4]
  inhibition: 68.7% (active)
[5]
  inhibition: 61.4% (active)
[6]
  inhibition: 57.4% (active)

## COC(=O)C12CCc3c(ccc4cc(OC)ccc34)C1=CC(=O)C2 (stereo unspecified)
[3]
  inhibition: 0.25%
[4]
  inhibition: 12.9%
[5]
  inhibition: 25.3%
[6]
  inhibition: -1.27%

## Cc1ccc(-n2nc(C)cc2NC(=O)COc2cc(C)cc3oc(=O)c4c(c23)CCC4)cc1
[3]
  inhibition: 19.1%
[4]
  inhibition: 60.3% (active)
[5]
  inhibition: 61.2% (active)
[6]
  inhibition: -10.8%
